Results reported in PubChem BioAssay (Tox21).
Results filed as inconclusive are left out. Entries that show only a call come without a potency. Active and inactive are the calls of the source. Unless noted, calls follow the shape of the dose curve; as a rule, active = well fitted curve in the direction sought with a large enough effect in the repeat runs; inconclusive = weak or mixed curves; inactive = no such curve, though single readings can be large; an effect the other way counts as inactive or inconclusive.

Columns and labels:
[1] = molecular target: Peroxisome proliferator-activated receptor gamma (Homo sapiens) (UniProt P37231); test: qHTS assay to identify small molecule antagonists of the peroxisome proliferator-activated receptor gamma (PPARg) signaling pathway (AID 743191; calls by dose curve; also: series mostly up to about 63 µM; nearly all actives have a fitted effect of over 30% in size)
Chain of Peroxisome proliferator-activated receptor gamma (Homo sapiens) (P37231 whole entry, looked up): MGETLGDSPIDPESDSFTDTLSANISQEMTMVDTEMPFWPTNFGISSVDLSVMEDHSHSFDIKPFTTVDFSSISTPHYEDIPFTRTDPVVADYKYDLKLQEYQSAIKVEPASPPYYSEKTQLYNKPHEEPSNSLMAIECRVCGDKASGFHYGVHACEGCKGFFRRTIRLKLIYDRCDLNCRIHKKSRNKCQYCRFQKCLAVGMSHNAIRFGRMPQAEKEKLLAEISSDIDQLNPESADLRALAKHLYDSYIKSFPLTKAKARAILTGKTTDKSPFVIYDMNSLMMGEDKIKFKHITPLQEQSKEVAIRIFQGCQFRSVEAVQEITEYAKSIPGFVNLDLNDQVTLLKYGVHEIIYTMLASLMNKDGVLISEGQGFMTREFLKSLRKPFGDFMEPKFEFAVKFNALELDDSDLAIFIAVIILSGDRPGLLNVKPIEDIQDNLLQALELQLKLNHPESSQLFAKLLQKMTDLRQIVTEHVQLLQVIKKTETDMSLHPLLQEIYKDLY
Method in brief: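 GeneBLAzer PPARg UAS-bla HEK293H cells, 5 h post-plating, exposed to compounds 17 h at 37C. LiveBLAzer B/G FRET substrate added for 1 h at room temperature; beta-lactamase reporter read by fluorescence intensity.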

[2] = qHTS assay for small molecule agonists of the antioxidant response element (ARE) signaling pathway (AID 743202; active = well fitted activation curve with a large enough effect in the signal ratio in the repeat runs, not every such curve was filed as active; the % refers to the signal ratio; also: potency is read from the fitted curve at half-maximal effect)
Method in brief: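 ARE-bla HepG2 cells (beta-lactamase reporter under the antioxidant response element), plated 5 hours, then exposed to compounds 16 hours at 37 C. LiveBLAzer B/G FRET substrate added for 2 hours at room temperature; fluorescence intensity read.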

[3] = qHTS assay for small molecule agonists of the antioxidant response element (ARE) signaling pathway - cell viability counter screen (AID 743203; calls by dose curve; also: nearly all actives have a fitted effect of over 55% in size; also: potency is read from the fitted curve at half-maximal effect)
Method in brief: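 HepG2 cells carrying ARE-driven beta-lactamase; 2,000 cells/well; 5 hrs plating; compound pinned from DMSO; 16 hrs 37C/5% CO2; CellTiter-Glo added; 30 min RT; luminescence.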

[4] = qHTS assay for small molecule activators of the heat shock response signaling pathway - cell viability counter screen (AID 743209); also: nearly all actives have a fitted effect of over 50% in size; also: potency is read from the fitted curve at half-maximal effect
Method in brief: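 Luminescence from CellTiter-Glo, added after the beta-lactamase FRET read, gave the viability signal. Cells were HSE-bla HeLa treated with DMSO-dissolved compounds for 5 h at 37 C following overnight plating.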

[5] = qHTS assay for small molecule activators of the heat shock response signaling pathway (AID 743210; active = well fitted activation curve with a large enough effect in the signal ratio in the repeat runs, with a control signal flat, not every such curve was filed as active; the % refers to the signal ratio; also: series mostly up to about 63 µM)
Method in brief: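 HSE-bla HeLa cells (beta-lactamase reporter under heat shock response elements), plated overnight, then exposed to compounds 5 h at 37 C; LiveBLAzer B/G FRET substrate added, 2.5 h at room temperature, fluorescence intensity read.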

[6] = qHTS assay to identify small molecule agonists of the peroxisome proliferator-activated receptor delta (PPARd) signaling pathway - cell viability counter screen (AID 743211); also: nearly all actives have a fitted effect of over 55% in size
Method in brief: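 Read-out: CellTiter-Glo luminescence, 30 min RT, measured in the same wells as the beta-lactamase reporter. Cells: GeneBLAzer PPAR delta UAS-bla HEK293H, 3000 cells/well, compound exposure 17 h at 37C.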

[7] = molecular target: Peroxisome proliferator-activated receptor delta (Homo sapiens) (UniProt Q03181); test: qHTS assay to identify small molecule agonists of the peroxisome proliferator-activated receptor delta (PPARd) signaling pathway (AID 743212; calls by dose curve)
Chain of Peroxisome proliferator-activated receptor delta (Homo sapiens) (Q03181 whole entry, looked up): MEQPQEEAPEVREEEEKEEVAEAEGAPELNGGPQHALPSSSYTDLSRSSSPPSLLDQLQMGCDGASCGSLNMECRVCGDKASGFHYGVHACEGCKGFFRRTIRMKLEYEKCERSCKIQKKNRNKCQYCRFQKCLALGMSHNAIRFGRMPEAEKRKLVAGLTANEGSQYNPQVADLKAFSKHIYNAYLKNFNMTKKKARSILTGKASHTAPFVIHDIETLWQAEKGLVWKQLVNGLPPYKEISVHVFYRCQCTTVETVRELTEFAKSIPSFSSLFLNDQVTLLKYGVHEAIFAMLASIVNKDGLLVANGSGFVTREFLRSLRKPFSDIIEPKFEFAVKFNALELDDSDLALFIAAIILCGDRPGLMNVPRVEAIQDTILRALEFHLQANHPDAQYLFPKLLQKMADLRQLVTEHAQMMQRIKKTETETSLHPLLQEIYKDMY
Method in brief: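 GeneBLAzer UAS-bla HEK293H cells carrying a PPARδ construct were exposed to compounds at 37 °C. Beta-lactamase activity was read by FRET fluorescence after 2 h at room temperature with LiveBLAzer B/G substrate.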

[8] = qHTS assay to identify small molecule antagonists of the peroxisome proliferator-activated receptor delta (PPARd) signaling pathway - cell viability counter screen (AID 743213); also: nearly all actives have a fitted effect of over 50% in size
Method in brief: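 In this counter screen, HEK293H cells carrying a UAS-beta-lactamase reporter are co-treated with test compounds and 300 nM L165041 (final) for 17 h at 37 C; cell viability is quantified by CellTiter-Glo luminescence.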

[9] = molecular target: Peroxisome proliferator-activated receptor delta (Homo sapiens) (UniProt Q03181); test: qHTS assay to identify small molecule antagonists of the peroxisome proliferator-activated receptor delta (PPARd) signaling pathway (AID 743215; active = well fitted inhibition curve with a large enough effect in the signal ratio in the repeat runs, not every such curve was filed as active; the % refers to the signal ratio;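 also: cells stimulated with agonist L165041 at 300 nM final during compound exposure; series mostly up to about 62 µM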)
Method in brief: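 Read-out is beta-lactamase FRET fluorescence, measured 2 h after substrate addition at room temperature. Beforehand, UAS-bla HEK293H cells carrying the PPARd reporter were exposed to compounds with L165041 at 300 nM final for 17 h at 37 C.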

[10] = qHTS assay to identify small molecule antagonists of the farnesoid-X-receptor (FXR) signaling pathway - cell viability counter screen (AID 743221; active = well fitted cell-killing curve with a large enough effect in the repeat runs, not every such curve was filed as active; also: nearly all actives have a fitted effect of over 50% in size)
Method in brief: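 HEK 293T FXR-bla cells, 5 h pre-incubation; compound + CDCA 50 uM final, 16 h, 37 C; beta-lactamase FRET read first, then CellTiter-Glo luminescence, 30 min RT.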

[11] = qHTS assay to identify aromatase inhibitors - cell viability counter screen (AID 743084);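 also: cells stimulated with testosterone during compound exposure; nearly all actives have a fitted effect of over 55% in size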; also: potency is read from the fitted curve at half-maximal effect
[12] = qHTS assay to identify small molecule agonists of the farnesoid-X-receptor (FXR) signaling pathway - cell viability counter screen (AID 743218); also: nearly all actives have a fitted effect of over 45% in size
Method in brief: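 HEK 293T FXR-bla cells; 5 h pre-incubation, 16 h compound exposure at 37 C; LiveBLAzer substrate 2 h RT, then CellTiter-Glo 30 min RT, luminescence.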

[13] = qHTS assay to identify small molecule antagonists of the peroxisome proliferator-activated receptor gamma (PPARg) signaling pathway - cell viability counter screen (AID 743194); conditions: Potency: co-treated with 50 nM rosiglitazone; also: nearly all actives have a fitted effect of over 55% in size
Method in brief: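 Cytotoxicity counter screen in PPARg-bla HEK293H cells, same wells as reporter assay. Compounds plus 50 nM rosiglitazone (final) for 17 h at 37 C, then viability read by CellTiter-Glo luminescence.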

[14] = molecular target: Bile acid receptor (Homo sapiens) (UniProt Q96RI1); test: qHTS assay to identify small molecule antagonists of the farnesoid-X-receptor (FXR) signaling pathway (AID 743217; active = well fitted inhibition curve with a large enough effect in the signal ratio in the repeat runs, not every such curve was filed as active; the % refers to the signal ratio)
Chain of Bile acid receptor (Homo sapiens) (Q96RI1 whole entry, looked up): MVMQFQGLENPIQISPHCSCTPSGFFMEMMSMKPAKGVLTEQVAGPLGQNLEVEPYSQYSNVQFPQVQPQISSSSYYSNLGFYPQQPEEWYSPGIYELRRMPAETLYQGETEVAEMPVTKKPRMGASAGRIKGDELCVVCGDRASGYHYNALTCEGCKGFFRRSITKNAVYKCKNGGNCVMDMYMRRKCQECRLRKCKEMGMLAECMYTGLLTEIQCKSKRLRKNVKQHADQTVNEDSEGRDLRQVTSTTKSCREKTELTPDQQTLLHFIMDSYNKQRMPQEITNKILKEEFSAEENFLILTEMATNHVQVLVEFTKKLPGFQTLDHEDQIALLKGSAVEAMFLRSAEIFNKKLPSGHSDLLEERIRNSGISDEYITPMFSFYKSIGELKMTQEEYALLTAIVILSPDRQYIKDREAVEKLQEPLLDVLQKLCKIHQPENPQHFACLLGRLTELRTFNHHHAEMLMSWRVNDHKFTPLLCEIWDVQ
Method in brief: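 HEK 293T FXR-UAS-bla, 5000 cells/well; compound + CDCA 50 uM final; 16 h, 37 °C; B/G FRET substrate 2 h RT; fluorescence.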

[15] = molecular target: Vitamin D3 receptor (Homo sapiens) (UniProt P11473); test: qHTS assay to identify small molecule agonists of the vitamin D receptor (VDR) signaling pathway (AID 743222; calls by dose curve)
Chain of Vitamin D3 receptor (Homo sapiens) (P11473 whole entry, looked up): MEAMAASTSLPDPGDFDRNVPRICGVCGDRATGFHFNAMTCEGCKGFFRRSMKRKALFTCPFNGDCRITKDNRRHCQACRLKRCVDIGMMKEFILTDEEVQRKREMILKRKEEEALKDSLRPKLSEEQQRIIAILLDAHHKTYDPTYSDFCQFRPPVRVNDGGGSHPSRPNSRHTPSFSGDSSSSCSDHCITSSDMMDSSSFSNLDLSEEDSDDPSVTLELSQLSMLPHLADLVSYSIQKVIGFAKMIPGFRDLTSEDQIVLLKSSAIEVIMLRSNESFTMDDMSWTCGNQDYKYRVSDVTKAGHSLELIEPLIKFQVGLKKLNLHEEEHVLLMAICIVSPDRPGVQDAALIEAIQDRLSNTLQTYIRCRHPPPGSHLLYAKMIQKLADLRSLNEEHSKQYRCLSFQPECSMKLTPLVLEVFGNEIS
Method in brief: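 VDR-bla cells, 2,000/well; 4 h preincubation 37C; cpd (DMSO) 16 h; LiveBLAzer B/G substrate 2 h RT; fluorescence intensity read.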

[16] = molecular target: Vitamin D3 receptor (Homo sapiens) (UniProt P11473); test: qHTS assay to identify small molecule antagonists of the vitamin D receptor (VDR) signaling pathway (AID 743223; active = well fitted inhibition curve with a large enough effect in the signal ratio in the repeat runs, not every such curve was filed as active; the % refers to the signal ratio)
Method in brief: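 Beta-lactamase reporter read-out: FRET substrate fluorescence after 2 h at room temperature, following 16 h exposure of VDR-bla cells to test compound plus 3 nM (final) 1alpha,25-dihydroxyvitamin D3 agonist at 37C.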

[17] = molecular target: Aryl hydrocarbon receptor (Homo sapiens) (UniProt P35869); test: qHTS assay to identify small molecule that activate the aryl hydrocarbon receptor (AhR) signaling pathway (AID 743085);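 also: HG2L7.5c1 human HepG2 liver cells with stably integrated DRE-driven firefly reporter; series mostly up to about 70 µM; nearly all actives have a fitted effect of over 15% in size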
Chain of Aryl hydrocarbon receptor (Homo sapiens) (P35869 whole entry, looked up): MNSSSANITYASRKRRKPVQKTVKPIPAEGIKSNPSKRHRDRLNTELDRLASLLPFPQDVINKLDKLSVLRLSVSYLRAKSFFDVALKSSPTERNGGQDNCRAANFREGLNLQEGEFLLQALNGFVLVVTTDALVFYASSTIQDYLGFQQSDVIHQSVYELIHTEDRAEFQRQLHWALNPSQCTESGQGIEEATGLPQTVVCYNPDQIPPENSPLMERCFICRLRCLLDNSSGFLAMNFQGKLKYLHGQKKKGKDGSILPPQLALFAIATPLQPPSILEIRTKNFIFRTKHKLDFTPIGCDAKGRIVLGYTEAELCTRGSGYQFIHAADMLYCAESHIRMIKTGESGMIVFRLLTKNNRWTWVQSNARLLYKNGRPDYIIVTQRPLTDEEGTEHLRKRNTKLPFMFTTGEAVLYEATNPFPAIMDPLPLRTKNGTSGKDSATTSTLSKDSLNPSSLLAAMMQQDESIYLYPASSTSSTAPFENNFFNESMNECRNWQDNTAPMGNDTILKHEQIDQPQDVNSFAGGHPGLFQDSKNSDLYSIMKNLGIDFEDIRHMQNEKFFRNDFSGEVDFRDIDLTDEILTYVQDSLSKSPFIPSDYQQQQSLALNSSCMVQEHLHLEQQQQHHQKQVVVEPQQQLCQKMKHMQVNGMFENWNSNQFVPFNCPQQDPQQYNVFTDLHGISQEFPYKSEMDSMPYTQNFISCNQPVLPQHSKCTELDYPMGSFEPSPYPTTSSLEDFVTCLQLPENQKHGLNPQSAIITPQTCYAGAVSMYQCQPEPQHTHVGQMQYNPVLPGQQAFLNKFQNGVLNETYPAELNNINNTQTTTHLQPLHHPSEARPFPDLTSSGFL
Method in brief: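 Luminescence read-out: ONE-Glo reagent, 30 min at room temperature, in HG2L7.5c1 HepG2 reporter cells treated 24 h at 37C. Viability was measured beforehand by CellTiter-Fluor fluorescence after 30 min at 37C.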

[18] = qHTS assay to identify small molecule that activate the aryl hydrocarbon receptor (AhR) signaling pathway - cell viability counter screen (AID 743086);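 also: HepG2 liver cells carrying the AhR DRE luciferase reporter; series mostly up to about 70 µM; nearly all actives have a fitted effect of over 45% in size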
Method in brief: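 HepG2-AhR-luc (HG2L7.5c1) cells, 4000/well, treated 24 h at 37 C with compound; viability measured as CellTiter-Fluor fluorescence after 30 min in the same wells as the luciferase read.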

[19] = molecular target: Bile acid receptor (Homo sapiens) (UniProt Q96RI1); test: qHTS assay to identify small molecule agonists of the farnesoid-X-receptor (FXR) signaling pathway (AID 743220; active = well fitted activation curve with a large enough effect in the signal ratio in the repeat runs, not every such curve was filed as active; the % refers to the signal ratio)
Method in brief: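 Beta-lactamase reporter under UAS control in GeneBLAzer FXR HEK 293T cells (5000/well) measured with LiveBLAzer FRET substrate after 2 h at room temperature. Compound exposure lasted 16 h at 37C.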

[20] = molecular target: Peroxisome proliferator-activated receptor gamma (Homo sapiens) (UniProt P37231); test: qHTS assay to identify small molecule agonists of the peroxisome proliferator-activated receptor gamma (PPARg) signaling pathway (AID 743094; active = well fitted activation curve with a large enough effect in the signal ratio in the repeat runs, not every such curve was filed as active; the % refers to the signal ratio)
Method in brief: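 Beta-lactamase FRET fluorescence was the read-out after a 1 h room-temperature substrate step, following 17 h compound treatment at 37C of HEK293H cells expressing a UAS-driven bla reporter responsive to PPARg.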

Row | SMILES | Potency [1] | Potency [2] | Potency [3] | Potency [4] | outcome [5] | Potency [6] | outcome [7] | outcome [8] | outcome [9] | outcome [10] | Potency [11] | Potency [12] | Potency [13] | Potency [14] | outcome [15] | outcome [16] | Potency [17] | outcome [18] | outcome [19] | outcome [20]
1 | ClCCCN1CCN(c2cccc(Cl)c2)CC1 | inactive | 6.68 µM (active) | inactive | inactive | inactive | inactive | inactive | inactive | inactive | inactive |  |  |  |  |  |  |  |  |  | 
2 | COc1cccc2c1cc([N+](=O)[O-])c1c(C(=O)O)cc3c(c12)OCO3 |  |  | 17.2 µM (active) | 3.89 µM (active) | inactive | inactive |  |  |  |  | 24.3 µM (active) | inactive |  |  |  |  |  |  |  | 
3 | Fc1ccc(C2(Cn3cncn3)OC2c2ccccc2Cl)cc1 (centres undefined) |  | inactive | inactive | inactive | inactive | inactive |  |  |  | inactive | inactive | inactive | inactive | inactive | inactive |  |  |  |  | 
4 | CC(C(O)c1ccccc1)N(C)C/C=C/c1ccccc1 (centres undefined) | inactive |  | inactive | inactive | inactive |  |  | inactive |  | inactive |  | inactive | inactive |  | inactive | inactive |  |  |  | 
5 | O=S(=O)(O)C(F)(F)C(F)(F)C(F)(F)C(F)(F)C(F)(F)C(F)(F)F | inactive |  | inactive | inactive | inactive | inactive |  | inactive | inactive | inactive |  | inactive |  | inactive | inactive |  | inactive | inactive | inactive | 
6 | CCCCC(=O)Cl |  |  | inactive | inactive | inactive | inactive | inactive | inactive | inactive |  |  | inactive |  | inactive | inactive |  |  | inactive | inactive | 
7 | O=C(CCN1CC1)OCC(CO)(COC(=O)CCN1CC1)COC(=O)CCN1CC1 | inactive | inactive | inactive | inactive | inactive | inactive |  | inactive |  | inactive |  | inactive | inactive | inactive |  |  | inactive | inactive | inactive | inactive
8 | O=C1OC(CCN2CCCCC2)OC1(c1ccccc1)c1ccccc1 (centres undefined) |  | 23.7 µM (active) | inactive |  |  | inactive |  | inactive |  | inactive |  | inactive | inactive | inactive | inactive | inactive |  |  |  | 
9 | CCNc1nc(NC(C)C)nc(OC)n1 |  | inactive | inactive | inactive | inactive | inactive |  | inactive | inactive | inactive |  | inactive | inactive | inactive | inactive | inactive |  | inactive | inactive | inactive
10 | COP(=S)(OC)Oc1ccc(S(N)(=O)=O)cc1 | inactive | inactive | inactive | inactive | inactive | inactive | inactive | inactive | inactive | inactive | inactive | inactive | inactive | inactive | inactive | inactive |  |  | inactive | inactive
11 | CC1(C(=O)Nc2ccc(O)c(Cl)c2Cl)CCCCC1 | inactive |  | inactive | inactive | inactive |  |  | inactive | inactive |  |  | inactive | inactive |  | inactive |  | inactive | inactive | inactive | 
12 | NC1=NC(=O)C(c2ccccc2)O1 (centres undefined) |  | inactive | inactive | inactive | inactive | inactive | inactive |  | inactive | inactive |  | inactive | inactive | inactive | inactive |  |  | inactive | inactive | 
13 | CCOC(=O)C1(c2ccccc2)CCN(CCc2ccc(N)cc2)CC1 |  | inactive | inactive | inactive | inactive | inactive | inactive |  | inactive |  |  | inactive | inactive |  | inactive | inactive |  |  |  | 
